The whole screen tested about 320,000 compounds, of which about 2,100 (0.66%) were called active. Not shown: some 53% with an inconclusive outcome. Calls follow the shape of the dose curve; as a rule, active = well fitted inhibition curve with a large enough effect in the signal ratio, with a control signal flat (not every such curve was filed as active); inconclusive = small, poorly fitted or top-dose-only effect, or effect the other way, or a change in a side signal; inactive = flat fitted curve, though single readings scatter; the % refers to the signal ratio. The sample as a whole holds a higher share of actives than the screen did.
assay: qHTS Assay for Lipid Storage Modulators in Drosophila S3 Cells; settings: BODIPY lipid droplet fluorescence, 18-24 h, cells fed with added oleic acid; cell number change: measured here: cell count max response; series mostly up to 46.1 µM; lipid storage change, negative = inhibition: at the top concentration;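 as to cell number change: cells counted by Cell Tracker Red CMTPX staining in the red channel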; as to lipid storage change, negative = inhibition: % is scaled to controls: 0 for no effect and ±100 for the full control effect
How it was run: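 Drosophila S3 cells loaded with oleic acid (400 uM, as added) and compounds at several concentrations; lipid droplets imaged by 488-nm laser-scanning cytometry, 500–530 nm intensity and object ratio to cell channel. Percent activity normalized to 20 uM Triacsin C.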
Potency is read from the fitted curve at half-maximal effect.

SMILES	lipid storage change, negative = inhibition	cell number change	outcome	Potency
CCN(CC)S(=O)(=O)c1cc(NC(=O)CNc2cccc(S(=O)(=O)N3CCOCC3)c2)ccc1C	–	-23.6%	–	2.06 µM (active)
CC1=C(C(=O)OCC2CCCO2)C(c2ccc(Cl)c(Cl)c2)NC(=O)N1 (configuration not stated)	0.886% (inactive)	6.97%	–	–
Cc1cc(-n2cnnn2)cc(C)c1S(=O)(=O)N(C)c1ccccc1	–	1.61%	–	10.3 µM (active)
COc1ccc([N+](=O)[O-])cc1NC(=O)c1cccs1	10.1% (inactive)	–	–	–
COc1ccc(O)c(-c2cc(-c3ccccc3Cl)[nH]n2)c1	–	-20.4%	–	3.66 µM (active)
Cc1cc(-c2ccc(C)c(S(=O)(=O)N3CC(=O)Nc4ccccc43)c2)on1	–	3.36%	–	1.03 µM (active)
O=C(N=Nc1c(O)[nH]c2ccccc12)c1cccs1	-1.98% (inactive)	-7.18%	–	–
O=C(COc1ccc(-c2ccccc2)cc1)NNC(=O)Nc1ccc(F)cc1F	8.38% (inactive)	–	–	–
Cc1ccc(NS(=O)(=O)c2cccc(C(=O)NCC(c3ccco3)N3CCCC3)c2)cc1 (configuration not stated)	9.46% (inactive)	-2.68%	–	–
CCNC(=O)CSc1nc(-c2ccc(F)cc2)cs1	7.14% (inactive)	6.04%	–	–
Cc1ccc(/C=N/NC(=O)c2ccc(C(=O)N/N=C/c3ccc(C)s3)o2)s1	-1.54% (inactive)	10.7%	–	–
CCOC(=O)C1=C(COC(=O)c2cc(OC)c(OC)c(OC)c2)NC(=O)NC1C (configuration not stated)	4.7% (inactive)	-11.6%	–	–
CCOC(=O)CSc1nc2cc(S(=O)(=O)Nc3ccccc3OC)ccc2o1	–	-16.6%	–	29.1 µM (active)
Cc1cc(Oc2nnnn2-c2ccccc2)ccc1Cl	–	–	inactive	–
O=C(Nc1cccc2ncccc12)c1cccnc1	42.3% (inactive)	4.51%	–	–
CC(=O)c1cccc(NC(=O)N2CCN(S(C)(=O)=O)CC2)c1	–	–	–	11.6 µM (active)
O=C(C1=C(O)C(=O)N(CC2CCCO2)C1c1ccc(Cl)cc1)c1ccco1 (configuration not stated)	–	18.3%	inactive	–
CCOC(=O)c1c(NC(=O)C2CC2)sc2c1CC(C)(C)OC2	-4.23% (inactive)	0.857%	–	–
CCc1nc(C)cn1S(=O)(=O)c1ccc([N+](=O)[O-])cc1	-3.24% (inactive)	7.81%	–	–
CC(C)n1c(N2CCN(C(=O)NCc3ccccc3)CC2)nc2ccccc21	4.69% (inactive)	-4.04%	–	–
COc1ccc(NC(=O)c2ccc(NCCCN3CCOCC3)c([N+](=O)[O-])c2)cc1	9.93% (inactive)	0.55%	–	–
CSc1nnc(C)c(=O)n1COC(=O)COc1ccc(F)cc1	-4.54% (inactive)	–	–	–

SMILES	lipid storage change, negative = inhibition	cell number change	outcome	Potency
O=C(NCCNc1nccc(C(F)(F)F)n1)c1cccc(C(F)(F)F)c1	0.997% (inactive)	8.97%	–	–
Cc1cc(-c2ccc(C)c(S(=O)(=O)NCCC(C)N3CCCCCC3)c2)on1 (configuration not stated)	–	3.3%	inactive	–
Cc1nc(N2CCN(c3ccccc3O)CC2)c2c(-c3ccccc3)csc2n1	–	-4.5%	–	4.11 µM (active)
O=C1c2cccc3c(N4CCCCC4)ccc(c23)C(=O)N1c1ccccn1	22% (inactive)	12.6%	–	–
O=C(Nc1cccc(Cl)c1)c1cc2c(=O)n3ccccc3nc2s1	-9.52% (inactive)	1.29%	–	–
Cc1ccc(/C=C/C(=O)Nc2sc(C)c(C)c2C(=O)OC(C)C)o1	-0.0019% (inactive)	0.157%	–	–
CCOC(=O)[C@H]1[C@H]2COc3ccc(OC)cc3[C@@H]2N2C(=O)c3ccc(Cl)cc3NC(=O)[C@@]12C	–	-6.2%	–	4.11 µM (active)
Cc1ccc(C(=O)NNc2ncnc3c2cnn3C)cc1	3.58% (inactive)	-1.39%	–	–
Cc1ccc(C)c(C2C(=O)c3ccccc3C2=O)c1	-0.949% (inactive)	-8.26%	–	–
CCOc1ccc(NC(=O)C2CCCN2S(=O)(=O)c2ccc(OCC)cc2)cc1 (configuration not stated)	–	9.72%	–	0.651 µM (active)
CC(=O)NCCC(=O)Nc1nc(-c2cccs2)c(-c2cccs2)s1	11.3% (inactive)	13.4%	–	–
O=C(NCC1CCCO1)c1ccc(NS(=O)(=O)c2cccc([N+](=O)[O-])c2)cc1 (configuration not stated)	-23.3% (inactive)	5.5%	–	–
CC(=O)/C(=C/Nc1ccc(Oc2ccccc2)cc1)c1ccccc1	–	–	inactive	–
COc1ccc(/C=C/c2c([N+](=O)[O-])c(=O)n(C)c(=O)n2C)cc1OC	7.09% (inactive)	-10.8%	–	–
COc1ccc2c(c1)sc1nc(=O)ccn12	-19.5% (inactive)	21.5%	–	–
S=C(Nc1ccccn1)Nc1ccccc1Cl	15.4% (inactive)	-6.96%	–	–
CCCNC(=O)Cn1cnc2sc(C(=O)N3CCN(Cc4ccc5c(c4)OCO5)CC3)c(C)c2c1=O	5.05% (inactive)	8.92%	–	–
O=C(CN1CCC(O)CC1)N1c2ccccc2C=Cc2ccccc21	-0.597% (inactive)	5.26%	–	–
CC(=O)N(CCC(c1ccco1)C(C)C)Cc1ccc(OC(C)C)cc1 (configuration not stated)	-3.84% (inactive)	-2.37%	–	–
CCN(CC)CCNC(=O)c1ccc(NC(=O)c2ccc(F)cc2F)cc1	–	0.662%	inactive	–
c1ccc(C[n+]2c(-c3ccccc3)csc2Nc2ccccc2)cc1	1.38% (inactive)	-10.6%	–	–
Cn1c(=O)c2c(nc(NCCCO)n2CCc2ccccc2)n(C)c1=O	-17.7% (inactive)	-21.6%	–	–
